How the values were obtained:
HCI01 = cells of a triple-negative basal-like breast cancer xenograft; assay: cell viability of combination (% of vehicle); higher = less cytotoxic; conditions: 1 µM; 72 h; partner dose: 10 nM
Method: (§1)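 PDX cells were treated for 72 h with each drug at 1 µM plus carfilzomib (10 nM; 100 nM for WHIM2). Luciferase viability is expressed as percent of vehicle.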

UCD52 = cells of a triple-negative basal-like breast cancer xenograft; assay: as above; conditions: 1 µM; 72 h; partner dose: 10 nM
Method: as §1

Row | Compound | cell viability of combination (HCI01) | cell viability of combination (UCD52)
1 | Nc1c(CC(=O)[O-])cccc1C(=O)c1ccccc1.O.[Na+] [Amfenac Sodium Monohydrate] + CC(C)C[C@H](NC(=O)[C@H](CCc1ccccc1)NC(=O)CN1CCOCC1)C(=O)N[C@@H](Cc1ccccc1)C(=O)N[C@@H](CC(C)C)C(=O)[C@@]1(C)CO1 [Carfilzomib] | 76.5 | 66.3
2 | COc1cc(C(=O)O)ccc1NC(=O)C1NC(CC(C)(C)C)C(C#N)(c2ccc(Cl)cc2F)C1c1cccc(Cl)c1F (stereo not given) + CC(C)C[C@H](NC(=O)[C@H](CCc1ccccc1)NC(=O)CN1CCOCC1)C(=O)N[C@@H](Cc1ccccc1)C(=O)N[C@@H](CC(C)C)C(=O)[C@@]1(C)CO1 [Carfilzomib] | 79.1 | 62.7
3 | CN(C)CC=CC(=O)Nc1cc2c(Nc3ccc(F)c(Cl)c3)ncnc2cc1OC1CCOC1.O=C(O)C=CC(=O)O.O=C(O)C=CC(=O)O (stereo not given) [Afatinib dimaleate] + CC(C)C[C@H](NC(=O)[C@H](CCc1ccccc1)NC(=O)CN1CCOCC1)C(=O)N[C@@H](Cc1ccccc1)C(=O)N[C@@H](CC(C)C)C(=O)[C@@]1(C)CO1 [Carfilzomib] | 86.1 | 26.6
4 | Cc1ccc(NC(=O)c2ccc(CN3CCN(C)CC3)cc2)cc1Nc1nc(-c2cccnc2)cs1 [Masitinib (AB1010)] + CC(C)C[C@H](NC(=O)[C@H](CCc1ccccc1)NC(=O)CN1CCOCC1)C(=O)N[C@@H](Cc1ccccc1)C(=O)N[C@@H](CC(C)C)C(=O)[C@@]1(C)CO1 [Carfilzomib] | 86.3 | 69.6
5 | Nc1ccc2cc3ccc([NH3+])cc3nc2c1.Nc1ccc2cc3ccc([NH3+])cc3nc2c1.O=S(=O)([O-])[O-] [Proflavine Hemisulfate] + CC(C)C[C@H](NC(=O)[C@H](CCc1ccccc1)NC(=O)CN1CCOCC1)C(=O)N[C@@H](Cc1ccccc1)C(=O)N[C@@H](CC(C)C)C(=O)[C@@]1(C)CO1 [Carfilzomib] | 78 | 94
6 | CC(C)c1nc(N(C)S(C)(=O)=O)nc(-c2ccc(F)cc2)c1C=CC(O)CC(O)CC(=O)[O-].CC(C)c1nc(N(C)S(C)(=O)=O)nc(-c2ccc(F)cc2)c1C=CC(O)CC(O)CC(=O)[O-].[Ca+2] (stereo not given) [Rosuvastatin Calcium] + CC(C)C[C@H](NC(=O)[C@H](CCc1ccccc1)NC(=O)CN1CCOCC1)C(=O)N[C@@H](Cc1ccccc1)C(=O)N[C@@H](CC(C)C)C(=O)[C@@]1(C)CO1 [Carfilzomib] | 80.8 | 67.7
7 | Cc1c(-c2ccc(O)cc2)n(Cc2ccc(OCCN3CCCCCC3)cc2)c2ccc(O)cc12.Cl [Bazedoxifene HCl] + CC(C)C[C@H](NC(=O)[C@H](CCc1ccccc1)NC(=O)CN1CCOCC1)C(=O)N[C@@H](Cc1ccccc1)C(=O)N[C@@H](CC(C)C)C(=O)[C@@]1(C)CO1 [Carfilzomib] | 107 | 64.4
8 | C=CC(=O)N1CCC(Oc2cc3c(Nc4ccc(Cl)c(Cl)c4F)ncnc3cc2OC)CC1 [Poziotinib] + CC(C)C[C@H](NC(=O)[C@H](CCc1ccccc1)NC(=O)CN1CCOCC1)C(=O)N[C@@H](Cc1ccccc1)C(=O)N[C@@H](CC(C)C)C(=O)[C@@]1(C)CO1 [Carfilzomib] | 52.8 | 28.9
9 | CN(C)c1ccc(O)c2c1CC1CC3C(N(C)C)C(=O)C(C(N)=O)=C(O)C3(O)C(=O)C1=C2O.Cl (stereo not given) [Minocycline HCl] + CC(C)C[C@H](NC(=O)[C@H](CCc1ccccc1)NC(=O)CN1CCOCC1)C(=O)N[C@@H](Cc1ccccc1)C(=O)N[C@@H](CC(C)C)C(=O)[C@@]1(C)CO1 [Carfilzomib] | 83.9 | 65.9
10 | Cn1cnc2c(F)c(Nc3ccc(Br)cc3F)c(C(=O)NOCCO)cc21 + CC(C)C[C@H](NC(=O)[C@H](CCc1ccccc1)NC(=O)CN1CCOCC1)C(=O)N[C@@H](Cc1ccccc1)C(=O)N[C@@H](CC(C)C)C(=O)[C@@]1(C)CO1 [Carfilzomib] | 67.1 | 50.1
11 | Cc1c(Cl)cccc1Nc1ccccc1C(=O)O [Tolfenamic Acid] + CC(C)C[C@H](NC(=O)[C@H](CCc1ccccc1)NC(=O)CN1CCOCC1)C(=O)N[C@@H](Cc1ccccc1)C(=O)N[C@@H](CC(C)C)C(=O)[C@@]1(C)CO1 [Carfilzomib] | 74.7 | 69.7
12 | CO[C@H]1/C=C/O[C@@]2(C)Oc3c(C)c(O)c4c(O)c(c(/C=N/N5CCN(C6CCCC6)CC5)c(O)c4c3C2=O)NC(=O)/C(C)=C\C=C\[C@H](C)[C@H](O)[C@@H](C)[C@@H](O)[C@@H](C)[C@H](OC(C)=O)[C@@H]1C [Rifapentine] + CC(C)C[C@H](NC(=O)[C@H](CCc1ccccc1)NC(=O)CN1CCOCC1)C(=O)N[C@@H](Cc1ccccc1)C(=O)N[C@@H](CC(C)C)C(=O)[C@@]1(C)CO1 [Carfilzomib] | 78.8 | 58.6
13 | CC[C@@H]1/C=C(\C)C[C@H](C)C[C@H](OC)[C@H]2O[C@@](O)(C(=O)C(=O)N3CCCC[C@H]3C(=O)O[C@H](/C(C)=C/[C@@H]3CC[C@H](Cl)[C@H](OC)C3)[C@H](C)[C@@H](O)CC1=O)[C@H](C)C[C@@H]2OC [Pimecrolimus] + CC(C)C[C@H](NC(=O)[C@H](CCc1ccccc1)NC(=O)CN1CCOCC1)C(=O)N[C@@H](Cc1ccccc1)C(=O)N[C@@H](CC(C)C)C(=O)[C@@]1(C)CO1 [Carfilzomib] | 95.7 | 49.2
14 | Clc1ccc(C(Cn2ccnc2)OCc2ccc(Sc3ccccc3)cc2)c(Cl)c1.O=[N+]([O-])O (stereo not given) [Fenticonazole Nitrate] + CC(C)C[C@H](NC(=O)[C@H](CCc1ccccc1)NC(=O)CN1CCOCC1)C(=O)N[C@@H](Cc1ccccc1)C(=O)N[C@@H](CC(C)C)C(=O)[C@@]1(C)CO1 [Carfilzomib] | 83.9 | 65.2
15 | CO[C@@]12[C@H](COC(N)=O)C3=C(C(=O)C(C)=C(N)C3=O)N1C[C@@H]1N[C@@H]12 [Mitomycin C] + CC(C)C[C@H](NC(=O)[C@H](CCc1ccccc1)NC(=O)CN1CCOCC1)C(=O)N[C@@H](Cc1ccccc1)C(=O)N[C@@H](CC(C)C)C(=O)[C@@]1(C)CO1 [Carfilzomib] | 51.1 | 64
16 | O=C(NC1CCN(CCCCC2(C(=O)NCC(F)(F)F)c3ccccc3-c3ccccc32)CC1)c1ccccc1-c1ccc(C(F)(F)F)cc1 [Lomitapide] + CC(C)C[C@H](NC(=O)[C@H](CCc1ccccc1)NC(=O)CN1CCOCC1)C(=O)N[C@@H](Cc1ccccc1)C(=O)N[C@@H](CC(C)C)C(=O)[C@@]1(C)CO1 [Carfilzomib] | 84.9 | 38.9
17 | CC[C@@]1(O)C(=O)OCc2c1cc1n(c2=O)Cc2cc3c(CN(C)C)c(O)ccc3nc2-1.Cl [Topotecan HCl] + CC(C)C[C@H](NC(=O)[C@H](CCc1ccccc1)NC(=O)CN1CCOCC1)C(=O)N[C@@H](Cc1ccccc1)C(=O)N[C@@H](CC(C)C)C(=O)[C@@]1(C)CO1 [Carfilzomib] | 55.9 | 54.7
18 | CC(C)c1nc(CN(C)C(=O)NC(C(=O)NC(Cc2ccccc2)CC(O)C(Cc2ccccc2)NC(=O)OCc2cncs2)C(C)C)cs1 (stereo not given) [Ritonavir] + CC(C)C[C@H](NC(=O)[C@H](CCc1ccccc1)NC(=O)CN1CCOCC1)C(=O)N[C@@H](Cc1ccccc1)C(=O)N[C@@H](CC(C)C)C(=O)[C@@]1(C)CO1 [Carfilzomib] | 73 | 65.6
19 | CCOC(=O)C1=C(COCCN)NC(C)=C(C(=O)OC)C1c1ccccc1Cl.O=S(=O)(O)c1ccccc1 (stereo not given) [Amlodipine Besylate] + CC(C)C[C@H](NC(=O)[C@H](CCc1ccccc1)NC(=O)CN1CCOCC1)C(=O)N[C@@H](Cc1ccccc1)C(=O)N[C@@H](CC(C)C)C(=O)[C@@]1(C)CO1 [Carfilzomib] | 97.1 | 64.8
20 | Cl.OC(CNCC(O)C1CCc2cc(F)ccc2O1)C1CCc2cc(F)ccc2O1 (stereo not given) [Nebivolol] + CC(C)C[C@H](NC(=O)[C@H](CCc1ccccc1)NC(=O)CN1CCOCC1)C(=O)N[C@@H](Cc1ccccc1)C(=O)N[C@@H](CC(C)C)C(=O)[C@@]1(C)CO1 [Carfilzomib] | 72.5 | 64.3
21 | Cl.OC(c1cc(C(F)(F)F)nc2c(C(F)(F)F)cccc12)C1CCCCN1 (stereo not given) [Mefloquine hydrochloride] + CC(C)C[C@H](NC(=O)[C@H](CCc1ccccc1)NC(=O)CN1CCOCC1)C(=O)N[C@@H](Cc1ccccc1)C(=O)N[C@@H](CC(C)C)C(=O)[C@@]1(C)CO1 [Carfilzomib] | 82.9 | 51.6
22 | CCCCc1oc2ccccc2c1C(=O)c1cc(I)c(OCCN(CC)CC)c(I)c1.Cl [Amiodarone HCl] + CC(C)C[C@H](NC(=O)[C@H](CCc1ccccc1)NC(=O)CN1CCOCC1)C(=O)N[C@@H](Cc1ccccc1)C(=O)N[C@@H](CC(C)C)C(=O)[C@@]1(C)CO1 [Carfilzomib] | 90.8 | 63.7
23 | CN1CCCC1CCOC(C)(c1ccccc1)c1ccc(Cl)cc1.O=C(O)C=CC(=O)O (stereo not given) [Clemastine Fumarate] + CC(C)C[C@H](NC(=O)[C@H](CCc1ccccc1)NC(=O)CN1CCOCC1)C(=O)N[C@@H](Cc1ccccc1)C(=O)N[C@@H](CC(C)C)C(=O)[C@@]1(C)CO1 [Carfilzomib] | 77.2 | 61.1
24 | COc1cc2c(Oc3ccc(NC(=O)C4(C(=O)Nc5ccc(F)cc5)CC4)cc3F)ccnc2cc1OCCCN1CCOCC1 + CC(C)C[C@H](NC(=O)[C@H](CCc1ccccc1)NC(=O)CN1CCOCC1)C(=O)N[C@@H](Cc1ccccc1)C(=O)N[C@@H](CC(C)C)C(=O)[C@@]1(C)CO1 [Carfilzomib] | 75.8 | 32.5
25 | CN1CCN(c2ccc(C(=O)/N=c3\[nH][nH]c4ccc(Cc5cc(F)cc(F)c5)cc34)c(NC3CCOCC3)c2)CC1 [Entrectinib] + CC(C)C[C@H](NC(=O)[C@H](CCc1ccccc1)NC(=O)CN1CCOCC1)C(=O)N[C@@H](Cc1ccccc1)C(=O)N[C@@H](CC(C)C)C(=O)[C@@]1(C)CO1 [Carfilzomib] | 90.7 | 45
